# PubChem BioAssay (NCI)
# About 79,000 compounds went through this panel and 15% of them were active in at least one assay; those are over-represented in the sample as a whole. Unmarked numbers belong to inactive results. Active and inactive are the calls of the source. Cut-off read from the data, not from the text of the source: active = growth inhibition above about 70%; inactive = the rest.
# Legend:
# [1] = NCI Yeast Anticancer Drug Screen. Data for the rad52 strain (AID 147);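 note: 0% = growth of vehicle-treated control cultures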; conditions: S. cerevisiae rad52 mutant growth inhibition, active compounds read high
# Procedure, shortened: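 Yeast strain carrying a DNA damage repair alteration was exposed to test compounds. Growth inhibition was measured relative to vehicle-treated controls.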
# [2] = NCI Yeast Anticancer Drug Screen. Data for the wt1 strain (AID 149);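 note: 0% = growth of vehicle-treated wt1 cultures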; conditions: S. cerevisiae wt1 strain (SPY 50644) growth inhibition, active compounds read high
# Procedure, shortened: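 Yeast wt1 strain exposed to compounds; growth inhibition measured relative to vehicle-treated controls.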
# [3] = NCI Yeast Anticancer Drug Screen. Data for the rad50EPP+ strain (AID 151);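 note: 0% = growth of vehicle-treated control cultures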; conditions: S. cerevisiae rad50 mutant strain, active compounds read high
# Procedure, shortened: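 Yeast strain carrying rad50 alteration (rad50EPP+) exposed to compounds; growth inhibition measured relative to vehicle-treated controls.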
# [4] = NCI Yeast Anticancer Drug Screen. Data for the mgt1 strain (AID 153); conditions: S. cerevisiae mgt1 mutant growth inhibition, active compounds read high
# Procedure, shortened: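 Yeast mgt1 strain (DNA repair/cell-cycle alteration panel) exposed to compounds; growth inhibition measured relative to vehicle-treated controls.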
# [5] = NCI Yeast Anticancer Drug Screen. Data for the rad50 strain (AID 155);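 note: 0% = growth of vehicle-only cultures of the same strain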; conditions: S. cerevisiae rad50 strain growth inhibition, active compounds read high
# Procedure, shortened: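 Yeast carrying a defined DNA repair defect were exposed to test compounds, and growth was compared with vehicle-treated controls to give percent inhibition.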
# [6] = NCI Yeast Anticancer Drug Screen. Data for the mec2-1 strain (AID 157); conditions: S. cerevisiae mec2-1 strain, active compounds read high
# Procedure, shortened: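 mec2-1 yeast strain, carrying an alteration in DNA damage repair or cell cycle control, was exposed to compounds; growth inhibition was measured relative to vehicle-treated controls.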
# [7] = NCI Yeast Anticancer Drug Screen. Data for the rad14 strain (AID 159);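 note: 0% = growth of vehicle-treated control cultures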; conditions: S. cerevisiae rad14 strain growth inhibition, active compounds read high
# Procedure, shortened: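 Yeast cells carrying a defined DNA-repair defect were exposed to compounds, and growth inhibition was calculated relative to vehicle-treated control cultures.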
# [8] = NCI Yeast Anticancer Drug Screen. Data for the sgs1 mgt1 strain (AID 161);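 note: 0% = growth of cultures given vehicle only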; conditions: S. cerevisiae sgs1 mgt1 strain, active compounds read high
# Procedure, shortened: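 This yeast growth screen uses a strain with defined DNA-repair lesions; compound-treated growth is compared with vehicle-treated growth.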
# [9] = NCI Yeast Anticancer Drug Screen. Data for the CLN2oe strain (AID 163);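 note: 0% = growth of vehicle-only control cultures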; conditions: S. cerevisiae CLN2oe strain, active compounds read high
# Procedure, shortened: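 Yeast cells carrying a defined cell-cycle control alteration were exposed to test compounds. Growth inhibition was scored against vehicle-treated control cultures.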
# [10] = NCI Yeast Anticancer Drug Screen. Data for the cln2 rad14 strain (AID 165);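 note: 0% = growth equal to vehicle treated cultures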; conditions: S. cerevisiae cln2 rad14 strain, active compounds read high
# Procedure, shortened: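 Yeast carrying cln2 and rad14 alterations (cell cycle control and DNA damage repair) were exposed to compounds. Growth inhibition was measured against vehicle-treated controls.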
# [11] = NCI Yeast Anticancer Drug Screen. Data for the bub3 strain (AID 167); conditions: S. cerevisiae bub3 mutant strain, active compounds read high
# Procedure, shortened: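 Compounds were applied to a genetically altered yeast strain carrying a cell-cycle control defect. Growth inhibition was scored against vehicle-treated controls.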
# [12] = NCI Yeast Anticancer Drug Screen. Data for the wt2 strain (AID 169);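 note: 0% = growth of vehicle-treated yeast cultures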; conditions: S. cerevisiae wt2 strain growth inhibition, active compounds read high
# Procedure, shortened: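 Yeast cells were exposed to test compounds, and growth inhibition was measured relative to vehicle-treated controls.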
# [13] = NCI Yeast Anticancer Drug Screen. Data for the mlh1 strain (AID 171);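 note: 0% = growth of vehicle-treated control cultures of the same strain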; conditions: S. cerevisiae mlh1 strain growth inhibition, active compounds read high
# Procedure, shortened: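 Yeast carrying a defined genetic alteration in DNA damage repair or cell cycle control were exposed to test compounds. Growth inhibition was measured relative to vehicle-treated controls.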
# [14] = NCI Yeast Anticancer Drug Screen. Data for the mlh1 rad18 strain (AID 175); conditions: S. cerevisiae mlh1 rad18 strain growth inhibition, active compounds read high
# Procedure, shortened: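 Growth inhibition of the yeast strain was measured after compound exposure and expressed relative to vehicle-treated controls. The strain carries defined defects in DNA damage repair.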
# [15] = NCI Yeast Anticancer Drug Screen. Data for the rad18 strain (AID 177); conditions: S. cerevisiae rad18 mutant growth inhibition, active compounds read high
# Procedure, shortened: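 Yeast carrying a defined DNA damage repair alteration were exposed to compounds. Growth inhibition was expressed relative to vehicle-treated controls.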
# [16] = at 5.0 µM (retest, dose inferred, filed as 0.5)
# [17] = at 50.0 µM (retest, dose inferred, filed as 5.0)
smiles,measurement,setting,value
N#Cc1c(N)[nH]c2ccc(Sc3ccccc3)cc12,growth inhibition,[1]; at 1.2 µM,1%
same,growth inhibition,[1]; at 3.7 µM,0%
same,growth inhibition,[1]; at 11.0 µM,14%
same,growth inhibition,[1]; at 33.0 µM,94% (active)
same,growth inhibition,[1]; at 100.0 µM,81% (active)
same,growth inhibition,[2]; at 1.2 µM,1%
same,growth inhibition,[2]; at 3.7 µM,5%
same,growth inhibition,[2]; at 11.0 µM,1%
same,growth inhibition,[2]; at 33.0 µM,82% (active)
same,growth inhibition,[2]; at 100.0 µM,93% (active)
same,growth inhibition,[3]; at 1.2 µM,3%
same,growth inhibition,[3]; at 3.7 µM,6%
same,growth inhibition,[3]; at 11.0 µM,19%
same,growth inhibition,[3]; at 33.0 µM,33%
same,growth inhibition,[3]; at 100.0 µM,51%
same,growth inhibition,[4]; at 1.2 µM,-1%
same,growth inhibition,[4]; at 3.7 µM,-2%
same,growth inhibition,[4]; at 11.0 µM,9%
same,growth inhibition,[4]; at 33.0 µM,96% (active)
same,growth inhibition,[4]; at 100.0 µM,97% (active)
same,growth inhibition,[5]; at 1.2 µM,1%
same,growth inhibition,[5]; at 3.7 µM,0%
same,growth inhibition,[5]; [16],-3%
same,growth inhibition,[5]; at 11.0 µM,23%
same,growth inhibition,[5]; at 33.0 µM,93% (active)
same,growth inhibition,[5]; [17],44%
same,growth inhibition,[5]; at 50.0 µM,46.1%
same,growth inhibition,[5]; at 100.0 µM,96% (active)
same,growth inhibition,[6]; at 1.2 µM,-2%
same,growth inhibition,[6]; at 3.7 µM,2%
same,growth inhibition,[6]; [16],-22%
same,growth inhibition,[6]; at 11.0 µM,6%
same,growth inhibition,[6]; at 33.0 µM,93% (active)
same,growth inhibition,[6]; [17],-6%
same,growth inhibition,[6]; at 50.0 µM,62.8%
same,growth inhibition,[6]; at 100.0 µM,97% (active)
same,growth inhibition,[7]; at 1.2 µM,1%
same,growth inhibition,[7]; at 3.7 µM,4%
same,growth inhibition,[7]; at 11.0 µM,7%
same,growth inhibition,[7]; at 33.0 µM,95% (active)
same,growth inhibition,[7]; at 100.0 µM,97% (active)
same,growth inhibition,[8]; [16],-3%
same,growth inhibition,[8]; [17],40%
same,growth inhibition,[8]; at 50.0 µM,52.9%
same,growth inhibition,[9]; at 1.2 µM,-6%
same,growth inhibition,[9]; at 3.7 µM,-22%
same,growth inhibition,[9]; at 11.0 µM,12%
same,growth inhibition,[9]; at 33.0 µM,95% (active)
same,growth inhibition,[9]; at 100.0 µM,96% (active)
same,growth inhibition,[10]; [16],-3%
same,growth inhibition,[10]; [17],14%
same,growth inhibition,[10]; at 50.0 µM,-0.8%
same,growth inhibition,[11]; at 1.2 µM,-5%
same,growth inhibition,[11]; at 3.7 µM,-6%
same,growth inhibition,[11]; [16],12%
same,growth inhibition,[11]; at 11.0 µM,6%
same,growth inhibition,[11]; at 33.0 µM,93% (active)
same,growth inhibition,[11]; [17],51%
same,growth inhibition,[11]; at 50.0 µM,52.4%
same,growth inhibition,[11]; at 100.0 µM,96% (active)
same,growth inhibition,[12]; at 1.2 µM,0%
same,growth inhibition,[12]; at 3.7 µM,1%
same,growth inhibition,[12]; at 11.0 µM,4%
same,growth inhibition,[12]; at 33.0 µM,92% (active)
same,growth inhibition,[12]; at 100.0 µM,96% (active)
same,growth inhibition,[13]; at 1.2 µM,-1%
same,growth inhibition,[13]; at 3.7 µM,3%
same,growth inhibition,[13]; at 11.0 µM,11%
same,growth inhibition,[13]; at 33.0 µM,96% (active)
same,growth inhibition,[13]; at 100.0 µM,97% (active)
same,growth inhibition,[14]; [16],19%
same,growth inhibition,[14]; [17],85% (active)
same,growth inhibition,[14]; at 50.0 µM,70.5% (active)
same,growth inhibition,[15]; at 1.2 µM,12%
same,growth inhibition,[15]; at 3.7 µM,37%
same,growth inhibition,[15]; at 11.0 µM,87% (active)
same,growth inhibition,[15]; at 33.0 µM,95% (active)
same,growth inhibition,[15]; at 100.0 µM,96% (active)
